# Compound activity: PubChem BioAssay, National Center for Advancing Translational Sciences (NCATS)
# RORgamma inh = blocks mouse ROR gamma transcriptional activity; Drosophila S2 Gal4-RORgamma UAS-luciferase reporter, 20 h; Potency, µM (titrated, usually from 53.6 µM), for the others: top-dose activity change, negative = inhibition, most hits filed as inhibitors; 310,000 compounds, 5.4% hits; note: potency is the fitted concentration of half-maximal effect; nearly all actives have a fitted effect of over 60% in size
#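 Schneider cells (Drosophila), stable Gal4 DBD–ROR gamma + UAS-luc; 1 hr cmpd preincubation; Cu2+ induction 700 uM final; 20 hr ambient; luminescence.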
# FBPA coupling cs = counter-screen for Giardia aldolase inhibitors: coupling enzyme system | activity change, negative = inhibition, % at 58.2 µM, hits read low | coupling enzyme system counterscreen, AmpLite Red fluorescence | 290,000 compounds, 0.67% hits; in the data active = activity change below about -30%
#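 Counterscreen lacking aldolase: glyceraldehyde-3-phosphate coupling-enzyme reagent preincubated 10 min at RT with compound (at 57.5 uM final), then substrate/coupling system with AmpLite Red added; fluorescence read at 525/598 nm after 20 min RT.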
# VP16 counter = inhibits Gal4-VP16 luciferase reporter, ROR gamma counter-screen. AID 2546. Potency, µM (top dose mostly 53.6 µM), without a hit: at the top dose activity, negative = inhibition, actives largely listed as inhibitors. 310,000 compounds, 3.5% hits. Drosophila S2 Gal4-VP16 UAS-luciferase, luminescence, 20 h;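 note: Gal4-VP16 expression switched on by copper sulfate through the metallothionein promoter; potency is the fitted concentration of half-maximal effect; nearly all actives have a fitted effect of over 50% in size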
# TSHR antagonist = blocks TSH signaling through the human TSH receptor. P16473. TSHR-expressing cells, TSH-stimulated cAMP HTRF, 2 h; active compounds read low. activity change, negative = inhibition, % at 11.5 µM. 330,000 compounds, 0.2% hits;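 active = activity change below a set negative limit, meaning inhibition stronger than a set level, cut at about -70% in these data; inconclusive = activity change between two set negative limits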
# Target sequence (P16473 whole entry, looked up): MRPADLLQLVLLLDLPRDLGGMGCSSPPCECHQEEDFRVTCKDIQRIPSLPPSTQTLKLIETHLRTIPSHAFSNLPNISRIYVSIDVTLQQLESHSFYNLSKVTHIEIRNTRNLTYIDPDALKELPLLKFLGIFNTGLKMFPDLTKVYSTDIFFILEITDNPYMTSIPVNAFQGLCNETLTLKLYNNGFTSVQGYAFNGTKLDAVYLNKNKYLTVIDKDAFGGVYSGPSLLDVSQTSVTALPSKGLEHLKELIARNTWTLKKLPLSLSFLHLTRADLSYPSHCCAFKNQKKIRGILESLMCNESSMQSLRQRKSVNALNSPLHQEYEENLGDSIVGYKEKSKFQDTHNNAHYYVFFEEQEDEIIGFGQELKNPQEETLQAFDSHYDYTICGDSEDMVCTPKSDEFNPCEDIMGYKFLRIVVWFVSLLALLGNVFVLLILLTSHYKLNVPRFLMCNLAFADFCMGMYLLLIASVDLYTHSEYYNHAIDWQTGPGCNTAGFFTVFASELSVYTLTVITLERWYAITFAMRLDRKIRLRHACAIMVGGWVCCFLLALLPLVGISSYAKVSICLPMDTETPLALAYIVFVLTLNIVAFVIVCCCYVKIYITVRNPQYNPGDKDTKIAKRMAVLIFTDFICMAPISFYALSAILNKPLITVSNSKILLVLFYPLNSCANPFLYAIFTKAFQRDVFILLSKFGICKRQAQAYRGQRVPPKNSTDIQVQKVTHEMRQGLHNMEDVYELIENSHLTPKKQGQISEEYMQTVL
#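 Inhibition of cAMP made by TSHR-expressing cells under TSH stimulation (4nM final, EC80; 2 h, 37 deg C) is quantified with a one-step lysis HTRF kit, anti-cAMP cryptate versus cAMP-d2.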
# ELG1 DNA repair = ELG1-dependent DNA repair inhibition. HEK293T ELG1-luciferase reporter, luminescence, 16 h; DNA damage induced by 5-fluorouridine. AID 504467. Potency, µM (highest dose often 46.1 µM), without a hit: top-dose activity change, negative = inhibition, actives largely listed as inhibitors. 330,000 compounds, 2.3% hits; note: potency is the fitted concentration of half-maximal effect; nearly all actives have a fitted effect of over 55% in size
#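 Quantitative HTS, concentration-response format. 2,000 cells/well co-treated with 5-fluorouridine and compound, 16 hr in 5% CO2 at 37 °C; ONE-Glo luminescence read after 30 min.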
# ELG1 FLuc counter = luciferase inhibition in cell-free luciferin readout for ELG1 hits; shares compounds with ELG1 DNA repair; cell-free firefly luciferase luminescence counter-screen, ViewLux; Potency, µM (top dose mostly 46.1 µM), for inactives: top-dose activity change, negative = inhibition, hits mostly inhibitors; 350 compounds, 3% hits; note: potency is the fitted concentration of half-maximal effect
# ELG1 Luc conf = confirmation of human ELG1-dependent DNA repair inhibitors. shares compounds with ELG1 DNA repair. HEK293T ELG1-luciferase levels, luminescence; cells co-treated with 5-fluorouridine. Potency, µM (highest dose often 46.1 µM), without a hit: at the top dose activity change, negative = inhibition, hits mostly inhibitors. 670 compounds, 68% hits. AID 624248; note: potency is the fitted concentration of half-maximal effect; nearly all actives have a fitted effect of over 55% in size
# ELG1-Luc MMS = MMS-stimulated human ELG1 repair inhibition, confirmed. shares compounds with ELG1 DNA repair. HEK293T luciferase-tagged ELG1 level, MMS stimulated. Potency, µM (highest dose often 46.1 µM), for inactives: top-dose activity change, negative = inhibition, actives largely listed as inhibitors. 670 compounds, 53% hits; note: potency is the fitted concentration of half-maximal effect; nearly all actives have a fitted effect of over 60% in size
# ELG1 5FU viab = confirmation of ELG1 repair inhibitors: viability with 5FU. shares compounds with ELG1 DNA repair. cell viability with 5-FU, ELG1-dependent repair. Potency, µM (series often up to 46.1 µM), inactives show at the highest dose activity change, negative = viability loss, most hits filed as cytotoxic. 670 tested, under 10 active. AID 624250;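 note: ELG1-luc HEK293T cells cotreated with 5-fluorouridine at 10 µM final; potency is the fitted concentration of half-maximal effect; viability measured 16 h after compound addition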
# ELG1 MMS cell = confirmation of ELG1 repair inhibitors: viability with MMS | shares compounds with ELG1 DNA repair | Cell viability with MMS, ELG1-dependent DNA repair | Potency, µM (doses to about 46.1 µM), without a hit: at the highest dose activity change, negative = viability loss, usual class: cytotoxic | 670 compounds, 33% hits | AID 624251;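 note: ELG1-luc HEK293T cells co-treated with 10 µM MMS; potency is the fitted concentration of half-maximal effect; viability read 16 h after compound addition; nearly all actives have a fitted effect of over 60% in size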
# Cell viab unstim = unstimulated viability counter-screen for ELG1 repair hits; shares compounds with ELG1 DNA repair; cell viability counter-screen, unstimulated, luminescence; Potency, µM (doses to about 45.9 µM), for inactives: at the top dose activity change, negative = loss of viability, actives largely listed as cytotoxic; 900 compounds, 8% hits;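 note: potency is the fitted concentration of half-maximal effect; compound exposure lasted 16 hours before reading; nearly all actives have a fitted effect of over 55% in size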
# FLuc enzyme = counter-screen for ELG1 repair inhibitors: firefly luciferase inhibition; shares compounds with ELG1 DNA repair; purified firefly luciferase, luminescence counter-screen; Potency, µM (highest dose often 57.5 µM), without a hit: at the top dose activity, negative = inhibition, hits mostly inhibitors; 350 compounds, 10% hits; AID 624253; note: potency is the fitted concentration of half-maximal effect
# * hit, by the source's call; ? = inconclusive; . = no result shown; [ ] = remark or other dose. Shown are actives, neighbours in structure and some others; about 8% of the full set was active somewhere. Unless noted, calls come from the whole dose curve; as a rule, active = well fitted curve in the direction sought with a large enough effect; inconclusive = small, poorly fitted or top-dose-only effect, or another doubt; inactive = no such curve, though single readings can be large; an effect the other way counts as inactive or inconclusive. % is set by controls: 0 for no effect and ±100 for the full control effect.
SMILES,RORgamma inh,FBPA coupling cs,VP16 counter,TSHR antagonist,ELG1 DNA repair,ELG1 Luc conf,ELG1-Luc MMS,ELG1 5FU viab,ELG1 MMS cell,Cell viab unstim,others
Cc1cccc(C)c1NC(=O)CNC(=O)CCNC(=O)c1ccco1,.,.,.,-19.5,3.8%,.,.,.,.,.,
COCCn1c(C)cc(C(=O)COC(=O)c2cccnc2SC)c1C,.,.,.,-5.1,?,.,.,.,.,?,ELG1 FLuc counter=118.4%;FLuc enzyme=0.517µM*
COC(=O)c1cc2c(s1)c1cnn(Cc3ccccc3F)c(=O)c1n2C,.,.,.,26.5,.,.,.,.,.,.,
Cc1cccc(C(=O)NCCc2nnc(SCC(=O)Nc3cccc(C(=O)O)c3)n2C)c1,2.2%,.,0.8%,8.7,11.6%,.,.,.,.,.,
CCOc1cc(C(=O)Nc2cccc(OCC(=O)N3CCOCC3)c2)cc(OCC)c1OCC,9.0%,6.4,2.1%,22.7,2.06µM*,8.88µM*,?,6.1%,-0.4%,-17.7%,
CCCC[C@H](NC(C)=O)C(=O)N[C@H]1CC(=O)NCCCC[C@@H](C(N)=O)NC(=O)[C@H](Cc2c[nH]c3ccccc23)NC(=O)[C@H](CCCN=C(N)N)NC(=O)[C@@H](Cc2ccccc2)NC(=O)[C@H](Cc2cnc[nH]2)NC1=O,3.8%,-0.1,-3.5%,.,.,.,.,.,.,.,
COc1ccc(NC(=O)Cc2c(C)n(C(=O)c3ccc(Cl)cc3)c3ccc(OC)cc23)cc1,?,-0.1,-17.1%,-0.6,2.59µM*,17.7µM*,15.2%,?,-3.5%,-2.5%,ELG1 FLuc counter=21.6%;FLuc enzyme=1.9%
COC(=O)c1ccc(NC(=O)c2ccc(N(C)S(C)(=O)=O)cc2)cc1,?,0.0,-7.5%,-16.5,3.66µM*,-12.4%,4.99µM*,-7.4%,4.99µM*,?,
CC1(C)Cc2c(c(N3CCOCC3)nc3snc(Br)c23)CO1,-38.0%,5.9,3.4%,1.4,16.4µM*,12.6µM*,?,?,-1.5%,-1.7%,ELG1 FLuc counter=3.0%;FLuc enzyme=3.7%
C=CC[C@@H](CC(=O)NCCO)C(=O)NC[C@H](OC(=O)[C@@H](CC=C)Cc1ccc(F)cc1)c1ccccc1,.,.,.,-12.1,3.26µM*,?,14.1µM*,?,-19.6%,-14.4%,
NC(=O)C1CCN(c2ccc(S(=O)(=O)N3CCC(Cc4ccccc4)CC3)cn2)CC1,-13.1%,0.8,0.6%,-6.2,?,-14.6%,1.99µM*,-10.3%,2.5µM*,?,
COc1ccc(CCNC(=O)C/C(C)=N/NC(=O)C2CCCCC2)cc1OC,-12.3%,-0.7,?,0.4,16.2%,.,.,.,.,.,
Cc1ccc(-c2c[n+](Cc3ccc(Cl)cc3)c3n2CCC3)cc1,11.4%,1.3,-28.5%,25.6,2.59µM*,?,7.92µM*,-4.0%,7.92µM*,3.97µM*,ELG1 FLuc counter=-13.7%;FLuc enzyme=-9.6%
Cc1ccc(Cn2ncc3c(N4CCN(CCc5ccccc5)CC4)ncnc32)cc1,1.7%,0.9,-1.6%,-10.6,3.66µM*,?,3.53µM*,-3.2%,3.97µM*,?,
Cc1ccc(C2=NN(C(=O)CCl)C(c3ccco3)C2)o1 (stereo unspecified),11.2µM*,0.5,?,-3.7,2.31µM*,22.3µM*,3.97µM*,?,7.05µM*,?,
C=CCn1c(C)cc(C(=O)COC(=O)c2n[nH]c(=O)c3ccccc23)c1C,.,.,.,-10.1,?,.,.,.,.,-10.3%,
COc1ccc(NC(=O)c2c(N)no[n+]2[O-])cc1,16.6%,2.9,7.6%,2.0,4.61µM*,13.9%,4.9%,-0.5%,-6.3%,-4.3%,
Cc1ccc(C(=O)N/N=c2\oc3ccccc3cc2C(N)=O)cc1,-12.4%,1.1,-5.8%,-7.6,-17.7%,.,.,.,.,.,
O=C1CCCC(O)=C1C1C2=C(CCCC2=O)OC2=C1C(=O)CCC2,-5.9%,2.8,-8.3%,1.4,7.1%,.,.,.,.,.,
O=C(/C=C/c1ccco1)Nc1ccccc1N1CCCC1,?,-2.3,-14.5%,4.2,15.4%,.,.,.,.,.,
COC(=O)Cn1c2[n+](c3ccccc31)CC(O)CS2 (stereo unspecified),1.9%,0.7,-3.2%,-0.4,?,22.9%,7.7%,-4.3%,-0.7%,-1.4%,ELG1 FLuc counter=8.3%;FLuc enzyme=2.4%
COc1cc(/C=C/C(=O)Nc2ccc3nc4n(c(=O)c3c2)CCCC4)cc(OC)c1OC,-8.8%,1.2,-12.3%,-23.4,4.61µM*,2.81µM*,9.96µM*,?,-2.7%,-15.3%,
CCOc1cc(/C=N\Nc2nc(Nc3ccccc3)nc(N3CCOCC3)n2)ccc1OC(=O)c1ccco1,-28.8%[10 µM],0.0,-6.8%,-5.1,2.31µM*,1.58µM*,?,?,?,?,
CCN(CC)S(=O)(=O)c1ccc(NC(=O)c2ccc(N(C)S(C)(=O)=O)cc2)cc1,?,0.5,-1.7%,-17.2,3.66µM*,?,0.791µM*,-1.1%,1.12µM*,?,
C=CCOc1ccc(C(=O)Nc2ccccc2C(=O)NCc2cccnc2)cc1,4.2%,-2.7,4.5%,-8.5,-25.3%,.,.,.,.,.,
Cc1ccccc1NC(=O)Nc1ccc(C(F)(F)F)cc1,-2.9%,-0.6,-26.2%,-13.4,?,.,.,.,.,.,
CC(N)=Nc1ccc([N+](=O)[O-])cc1,-2.6%,2.2,-2.8%,3.2,17.0%,.,.,.,.,.,
COC(=O)[C@@]1(Cc2ccccc2)[C@H]2c3cc(C(=O)N(C)C)n(Cc4cc(F)c(F)c(F)c4)c3C[C@H]2CN1C(=O)c1ccccc1,?,3.9,9.4%,.,.,.,.,.,.,.,
C(=C\c1nc2ccccc2s1)/c1ccc2c(c1)OCO2,.,.,.,.,.,.,.,.,.,-16.7%,ELG1 FLuc counter=19.9µM*;FLuc enzyme=0.184µM*
